# A selection: hits, their analogues and other compounds. The true share with any hit is near 17%.
# DT40 TDP1 no CPT = qHTS for Inhibitors of human tyrosyl-DNA phosphodiesterase 1 (TDP1): qHTS in cells in absence of CPT | Potency, µM (series often up to 46.2 µM), actives largely listed as inhibitors | DT40 Tdp1-/- hTDP1 cells, no CPT, ATP luminescence, 48 h | 15% of 420,000 active; also: nearly all actives have a fitted effect of over 55% in size
#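 Luminescent ATP content (CellTiter-Glo) served as the growth readout. Knockout chicken DT40 cells expressing human TDP1 were exposed to compounds without camptothecin for a minimum 48 hr at 37 °C.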
# HepG2 viability = counter-screen for TGF-b inhibitors: cytotoxicity in HepG2 cells | Potency, µM (series often up to 46.1 µM), most hits filed as cytotoxic | HepG2 CAGA-GFP viability, ATP luminescence, 18 h | 0.76% of 410,000 active
#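 HepG2 CAGA-GFP cells (1000/well, DMEM with 1% FBS) received compound, then TGF-beta at 500 pg/mL final, and were incubated 18 hours at 37 degrees C. Viability was read by CellTiter-Glo luminescence. Media-only wells were set as complete cell-killing and DMSO as no toxicity.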
# HT1080 IDH1KD tx = HT-1080 IDH1 knockdown cell toxicity (counter line); HT-1080 IDH1 knockdown viability, ATP luminescence, 48 h; Potency, µM (top dose mostly 46.1 µM), usual class: cytotoxic; 2% of 360,000 active; AID 686971
#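 Knockdown cells (IDH1KD HT-1080) received compounds 2 h after plating at 750 cells/well and were kept 48 h at 37 °C in 5% FBS RPMI. A CellTiter-Glo luminescence read gave % activity for curve fitting.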
# TGFb SMAD3 inh = TGF-b pathway inhibition; 1.2% of 410,000 active; HepG2 CAGA-GFP TGF-b/SMAD3 reporter, GFP fluorescence, 18 h; TGF-beta stimulated, 500 pg/mL final; Potency, µM (titrated, usually from 46.1 µM), most hits filed as inhibitors; also: nearly all actives have a fitted effect of over 65% in size
#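 HEPG2 CAGA-GFP reporter cells (1000/well, DMEM with 1% FBS) received compounds, then recombinant TGF-beta at 500 pg/mL final for 18 hours at 37 degrees C. Per-cell GFP summed per well was normalised to unstimulated and stimulated DMSO controls before curve fitting.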
# HT1080NT lethal = kills 2HG-producing HT-1080-NT fibrosarcoma cells | HT-1080-NT fibrosarcoma viability, CellTiter-Glo ATP luminescence, 48 h | Potency, µM (top dose mostly 46.1 µM), hits mostly cytotoxic | 1.6% of 360,000 active;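 also: NT is the 2HG producing partner of a matched IDH1 knockdown line; nearly all actives have a fitted effect of over 55% in size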
#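 750 cells/well, RPMI + 5% FBS; 2 h settle, compound pin-transfer, 48 h at 37 degrees C. CellTiter-Glo 10 min RT, luminescence. Normalized to DMSO and media-only wells.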
# DT40 TDP1 CPT = growth inhibition of DT40 Tdp1-/-;hTDP1 cells with camptothecin (screen for TDP1 inhibitors). chicken DT40 Tdp1-/-;hTDP1 cells + 20 nM CPT, ATP luminescence, 48 h. 12% of 420,000 active. AID 686979. Potency, µM (top dose mostly 46.2 µM), actives largely listed as inhibitors; also: nearly all actives have a fitted effect of over 55% in size
#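 Cell growth measured by CellTiter-Glo luminescence after a minimum 48 h, 37 C compound exposure with 20 nM CPT in Tdp1-knockout DT40 cells stably expressing hTDP1, seeded 400/well; qHTS titration format.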
# A number is an active result; - = inactive; ? = inconclusive; . = no result given; ! = a repeat was not active; [ ] = dose if it differs, or a comment. Calls follow the shape of the dose curve; as a rule, active = well fitted curve in the direction sought with a large enough effect; inconclusive = small, poorly fitted or top-dose-only effect, or another doubt; inactive = no such curve, though single readings can be large; an effect the other way counts as inactive or inconclusive.
SMILES,DT40 TDP1 no CPT,HepG2 viability,HT1080 IDH1KD tx,TGFb SMAD3 inh,HT1080NT lethal,DT40 TDP1 CPT
C/C(=N\NC(=O)c1c(Br)c(C)nn1C)c1ccc(NC(=O)C(C)Oc2ccc(Cl)cc2C)cc1 (stereo unspecified),?,-,?,-,?,?
COc1ccc2c(c1OC)C(=O)OC2C1c2c(cc3c(c2OC)OCO3)CCN1C (stereo unspecified),18µM!,-,-,-,?,?
CCOC(=O)[C@]12CCC=C1N(Cc1cccc3ccccc13)C(=O)[C@H](CC(=O)N1CCCC1)C2,23.1µM,.,-,.,-,18.4µM
COc1ccc(OC)c(/C=C2\Cc3ccccc3C2=O)c1,?,-,.,-,.,?
COc1ccc(N2CCN(CCCNC(=O)c3cnn(-c4ccc(C)cc4)c3-n3cccc3)CC2)cc1,5.2µM,-,.,?,.,5.8µM
CCN(CC)S(=O)(=O)c1ccc2[nH]cc(C(=O)NCCC3=CCCCC3)c(=O)c2c1,18.4µM,-,23.1µM,?,?,10.3µM
CCOC(=O)N1CCc2c(sc3c2c(=O)n(Cc2ccccc2)c(=O)n3CC(=O)Nc2c(C)cccc2C)C1,?,-,.,?,.,?
O=C(NC1CCN(Cc2ccccc2)CC1)c1ccccc1NS(=O)(=O)c1ccc(F)c(F)c1,?,-,-,-,-,-
COc1cccc(N2CCN(S(=O)(=O)c3cc4c(cc3C)N(C)CCO4)CC2)c1,16µM,-,-,-,-,?
Cc1ccc(S(=O)(=O)N2CCCC2)cc1C(=O)NCCN1CCOCC1,-,-,-,-,-,-
COc1ccc(-c2cn3c(C)c(C(=O)N4CCN(c5ccccc5F)CC4)sc3n2)cc1,18.4µM,-,-,?,-,23.1µM
COCCCNC(=S)N1CCC(C(=O)c2ccc3c(c2)OCCO3)CC1,-,-,-,-,-,?
O=c1c2ccccc2nc(/C=C/c2ccc3c(c2)OCO3)n1CCCO,?,-,6.5µM,?,?,-
Cc1cccc(CCN(C(=O)c2csnn2)C(C(=O)NC2CCCC2)c2ccco2)c1 (stereo unspecified),16.4µM,-,-,?,-,14.6µM
Cc1cccc(NC(=O)CSc2nc3ccc(NC(=O)COc4ccc(Cl)cc4)cc3s2)c1,6.5µM,-,.,?,.,7.3µM
O=C(CCC(=O)N1CCOc2ccc(Cl)cc21)NCCCN1CCN(c2ccccc2F)CC1,18µM,-,?,-,?,21µM
CCOCCCNC(=S)NCCCNc1nc2c(C)cc(C)cc2cc1C#N,18µM,-,-,?,-,8.2µM
O=S(=O)(NC1CCN(S(=O)(=O)c2c(F)cccc2F)CC1)c1ccc2c(c1)OCCO2,.,-,.,-,.,.
Oc1ccc(N=Nc2ccccc2)cc1,?,-,-,-,-,?
CCn1ccc(C(=O)Nc2c(C)nn(Cc3c(F)c(F)c(F)c(F)c3F)c2C)n1,16µM,-,-,-,-,?
COC(=O)c1nnn(-c2nonc2N)c1CSc1nnc(N)s1,-,-,-,-,-,-
COc1ncccc1-c1cc2nc(NCCCN(C)C)n(C)c(=O)c2s1,8.2µM,-,-,?,-,8.2µM
COCC(C)n1c(SCc2cc(=O)n3cc(C)ccc3n2)nc2ccccc2c1=O (stereo unspecified),10µM,-,?,-,-,?
COc1ccccc1C1NC(c2ccc3c(c2)OCO3)=CC(c2ccccc2O)N1 (stereo unspecified),10µM,-,.,?,.,11µM
CC(C)NC(=O)c1ccc2c(=O)n(C3CCCC3)c(=S)[nH]c2c1,-,-,-,-,-,-
SMILES,DT40 TDP1 no CPT,HepG2 viability,HT1080 IDH1KD tx,TGFb SMAD3 inh,HT1080NT lethal,DT40 TDP1 CPT
COc1ccc(S(=O)(=O)N2CCOCC2)cc1NC(=O)c1ccc2c(c1)OCO2,-,-,-,-,-,-
O=[N+]([O-])c1ccc(NN=Cc2ccc(O)cc2O)nc1,5.8µM,-,3.26µM,-,?,3.26µM
COc1ccc(C(=O)C2C(c3ccc(-c4ccccc4[N+](=O)[O-])o3)NC(=O)NC2(O)C(F)(F)F)cc1 (stereo unspecified),18.4µM,-,-,-,-,20.6µM
Cc1nn(Cc2ccc(Cl)c(Cl)c2)c(C)c1NC(=O)c1noc2c1CCc1ccccc1-2,5.8µM,-,.,?,.,5.8µM
COc1cccc(C2CC(c3ccccc3)Nc3ncnn32)c1 (stereo unspecified),-,-,-,-,-,-
N#Cc1c(Nc2ccccc2)s[nH]c1=O,8.2µM,-,-,?,-,8.2µM
CCCOc1cc(NCc2ccccc2)c2ncn(C(C)C)c2c1,?,-,-,-,-,?
COc1cccc(C(C)(O)c2nc(-c3cccc(C(F)(F)F)c3)cs2)c1 (stereo unspecified),?,-,?,?,18.4µM,?
COCCCn1cc(CN(C)C2CN(Cc3cn(CCCOC)nn3)S(=O)(=O)C2)nn1 (stereo unspecified),-,.,-,.,-,-
CCn1c(SCC(=O)NC2CC2)nnc1-c1ccc(F)cc1,-,-,-,-,-,-
CNC(=O)c1nc(C)n(-c2ccc(Cl)cc2Cl)n1,?,-,-,-,-,12µM
Cc1cc(C)c(C)c(S(=O)(=O)NC2CCN(Cc3ccccc3)CC2)c1C,?,-,16µM,?,?,?
CCOC(=O)c1cnc2ccc(C(=O)OC)cc2c1Nc1ccc(C(=O)O)cc1,-,-,-,-,-,-
Cc1ccc(C(=O)N/C(=C/c2ccc(-c3cc(C(F)(F)F)ccc3Cl)o2)C(=O)NCc2cccnc2)cc1,23µM,-,-,13µM,-,?
O=C(c1cc(F)c(F)c(F)c1F)N1CCN(C(=O)C2CCCO2)CC1 (stereo unspecified),-,-,-,?,-,-
CC(C)C1C(=O)N(Cc2cn(Cc3ccco3)nn2)CCS(=O)(=O)N1Cc1ccc(-c2ccc(F)cc2)cc1 (stereo unspecified),21µM,-,?,?,?,?
Cc1ccc(S(=O)(=O)Nc2ccc3c(c2)OCCO3)cc1,?,-,-,?,-,-
CCOC(=O)c1sc2ccccc2c1S(=O)(=O)Nc1ccc(OC)c(Cl)c1,-,-,.,?,.,?
